PMC7862700, “An all-to-all approach to the identification of sequence-specific readers for epigenetic DNA modifications on cytosine”

Tests used:
Experiment in all cases: DAPPL (digital affinity profiling via proximity ligation, sequencing); 10 mM Tris-HCl pH 7.5, 50 mM NaCl, 1 mM DTT, 4% glycerol, room temperature, 30 min; GST-TFs on glutathione beads, 16-mer random dsDNA library, 0.1% formaldehyde crosslink after washing; high values mean tight binding
FLI1 = target: T1, FLI1 (Homo sapiens, UniProt Q01543 1-452); settings: protein: recombinant; tags: N-terminal GST; dsDNA, one strand shown
T1 sequence: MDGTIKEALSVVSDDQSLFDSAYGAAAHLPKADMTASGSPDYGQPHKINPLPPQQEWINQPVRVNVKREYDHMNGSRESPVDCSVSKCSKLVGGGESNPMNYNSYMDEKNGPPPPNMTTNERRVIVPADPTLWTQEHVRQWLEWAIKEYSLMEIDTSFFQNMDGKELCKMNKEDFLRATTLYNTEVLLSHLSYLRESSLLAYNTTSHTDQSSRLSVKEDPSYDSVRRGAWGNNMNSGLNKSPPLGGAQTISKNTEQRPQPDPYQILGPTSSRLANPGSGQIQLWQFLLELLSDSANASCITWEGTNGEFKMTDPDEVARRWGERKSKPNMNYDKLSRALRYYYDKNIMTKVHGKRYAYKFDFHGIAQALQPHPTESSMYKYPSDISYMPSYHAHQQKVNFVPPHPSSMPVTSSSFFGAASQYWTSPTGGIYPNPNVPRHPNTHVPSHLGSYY
Outline: (§1)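 Each value of binding signal is a hexamer's read frequency for a factor divided by the same hexamer's frequency in the tag-only sample. Barcoded, bead-captured GST fusions of human transcription factors made in yeast were pooled with that sample and incubated with 200 nmole of a random double-stranded 16-mer DNA library in Tris/NaCl/DTT/glycerol buffer at room temperature for 30 min. Washing, 0.1% formaldehyde crosslinking, proximity ligation, PCR and Illumina NextSeq500 sequencing followed.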

ELK1 = target: T2, ELK1 (Homo sapiens, UniProt P19419 1-428); settings: protein: recombinant; tags: N-terminal GST; dsDNA, one strand shown
T2 sequence: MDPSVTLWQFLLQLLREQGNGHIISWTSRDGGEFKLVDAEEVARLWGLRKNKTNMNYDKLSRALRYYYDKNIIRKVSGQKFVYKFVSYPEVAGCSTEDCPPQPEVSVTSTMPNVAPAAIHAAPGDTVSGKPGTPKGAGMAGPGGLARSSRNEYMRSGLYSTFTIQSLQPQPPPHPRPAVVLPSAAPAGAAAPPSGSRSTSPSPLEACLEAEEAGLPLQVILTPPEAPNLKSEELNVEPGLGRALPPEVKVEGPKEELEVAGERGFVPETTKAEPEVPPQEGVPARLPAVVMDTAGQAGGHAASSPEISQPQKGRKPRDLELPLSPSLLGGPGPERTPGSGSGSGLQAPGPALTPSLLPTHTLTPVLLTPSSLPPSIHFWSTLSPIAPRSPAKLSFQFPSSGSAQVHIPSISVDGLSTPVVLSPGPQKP
Outline: as §1

GABPA = target: T3, GABPA (Homo sapiens, UniProt Q06546 1-454); settings: protein: recombinant; tags: N-terminal GST; dsDNA, one strand shown
T3 sequence: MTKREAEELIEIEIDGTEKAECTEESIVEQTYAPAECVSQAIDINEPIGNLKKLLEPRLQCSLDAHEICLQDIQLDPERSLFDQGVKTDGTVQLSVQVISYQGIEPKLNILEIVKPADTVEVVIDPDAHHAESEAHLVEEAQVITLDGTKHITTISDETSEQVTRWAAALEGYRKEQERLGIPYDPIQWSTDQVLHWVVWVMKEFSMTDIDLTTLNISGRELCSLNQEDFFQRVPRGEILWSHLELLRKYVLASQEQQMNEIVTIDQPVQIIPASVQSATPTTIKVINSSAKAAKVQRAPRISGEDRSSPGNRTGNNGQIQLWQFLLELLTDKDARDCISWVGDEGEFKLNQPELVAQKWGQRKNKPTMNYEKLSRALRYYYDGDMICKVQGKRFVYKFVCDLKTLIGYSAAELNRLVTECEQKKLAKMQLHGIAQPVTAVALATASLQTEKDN
Outline: as §1

ERG = target: T4, ERG (Homo sapiens, UniProt P11308 1-479); settings: protein: recombinant; tags: N-terminal GST; dsDNA, one strand shown
T4 sequence: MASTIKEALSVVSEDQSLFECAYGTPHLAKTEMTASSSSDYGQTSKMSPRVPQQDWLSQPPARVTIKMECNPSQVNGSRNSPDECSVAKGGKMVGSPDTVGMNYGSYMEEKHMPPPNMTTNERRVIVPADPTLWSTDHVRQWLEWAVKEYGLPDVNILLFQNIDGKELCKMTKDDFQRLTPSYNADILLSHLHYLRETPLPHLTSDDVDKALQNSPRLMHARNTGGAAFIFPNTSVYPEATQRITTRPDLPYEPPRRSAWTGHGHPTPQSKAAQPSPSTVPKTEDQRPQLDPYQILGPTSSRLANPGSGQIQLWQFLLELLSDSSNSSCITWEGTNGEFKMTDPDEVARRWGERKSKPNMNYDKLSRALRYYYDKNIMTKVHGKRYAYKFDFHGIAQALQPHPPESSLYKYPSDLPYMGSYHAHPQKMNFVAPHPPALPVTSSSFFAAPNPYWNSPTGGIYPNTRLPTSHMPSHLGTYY
Outline: as §1

ELF1 = ELF1 (Homo sapiens, UniProt P32519 1-619); settings: protein: recombinant; tags: N-terminal GST; dsDNA, one strand shown
Sequence of ELF1 (P32519 whole entry): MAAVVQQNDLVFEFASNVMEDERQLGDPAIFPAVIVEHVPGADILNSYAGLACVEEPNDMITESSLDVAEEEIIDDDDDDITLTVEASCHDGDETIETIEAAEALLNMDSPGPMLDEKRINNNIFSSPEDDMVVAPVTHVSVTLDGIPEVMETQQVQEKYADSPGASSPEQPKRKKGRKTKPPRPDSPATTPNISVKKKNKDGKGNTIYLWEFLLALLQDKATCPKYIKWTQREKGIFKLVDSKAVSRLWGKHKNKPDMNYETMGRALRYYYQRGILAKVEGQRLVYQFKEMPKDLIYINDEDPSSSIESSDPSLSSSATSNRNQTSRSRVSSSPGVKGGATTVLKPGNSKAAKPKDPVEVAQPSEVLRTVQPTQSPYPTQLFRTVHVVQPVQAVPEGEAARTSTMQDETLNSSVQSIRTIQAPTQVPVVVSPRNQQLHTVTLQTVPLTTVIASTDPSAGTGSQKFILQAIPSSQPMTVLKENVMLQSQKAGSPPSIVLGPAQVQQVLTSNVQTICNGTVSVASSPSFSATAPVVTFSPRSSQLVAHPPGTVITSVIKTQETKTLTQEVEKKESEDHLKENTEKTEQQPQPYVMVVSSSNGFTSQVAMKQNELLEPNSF
Outline: as §1

EHF = target: T5, EHF (Homo sapiens, UniProt Q9NZC4 1-300); settings: protein: recombinant; tags: N-terminal GST; dsDNA, one strand shown
T5 sequence: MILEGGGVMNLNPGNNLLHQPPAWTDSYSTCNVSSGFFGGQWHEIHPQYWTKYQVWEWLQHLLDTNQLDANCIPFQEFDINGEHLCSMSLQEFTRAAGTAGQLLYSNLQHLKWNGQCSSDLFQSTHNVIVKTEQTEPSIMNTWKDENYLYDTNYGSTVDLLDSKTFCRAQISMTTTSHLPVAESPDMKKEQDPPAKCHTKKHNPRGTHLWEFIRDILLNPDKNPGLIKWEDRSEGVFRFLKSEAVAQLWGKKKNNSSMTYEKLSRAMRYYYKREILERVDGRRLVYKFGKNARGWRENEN
Outline: as §1

SPI1 = SPI1 (Homo sapiens, UniProt P17947 1-270); settings: protein: recombinant; tags: N-terminal GST; dsDNA, one strand shown
Outline: as §1

SPIB = SPIB (Homo sapiens, UniProt Q01892 1-262); settings: protein: recombinant; tags: N-terminal GST; dsDNA, one strand shown
Sequence of SPIB (Q01892 whole entry): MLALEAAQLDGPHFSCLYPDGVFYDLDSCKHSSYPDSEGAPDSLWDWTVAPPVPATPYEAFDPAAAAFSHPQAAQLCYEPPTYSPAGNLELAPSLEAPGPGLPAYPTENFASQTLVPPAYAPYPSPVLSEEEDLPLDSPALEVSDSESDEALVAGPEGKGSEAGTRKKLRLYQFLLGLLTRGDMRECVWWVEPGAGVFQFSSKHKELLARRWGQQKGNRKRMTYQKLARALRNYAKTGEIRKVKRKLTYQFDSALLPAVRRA
Outline: as §1

ELK3 = target: T6, ELK3 (Homo sapiens, UniProt P41970 1-407); settings: protein: recombinant; tags: N-terminal GST; dsDNA, one strand shown
T6 sequence: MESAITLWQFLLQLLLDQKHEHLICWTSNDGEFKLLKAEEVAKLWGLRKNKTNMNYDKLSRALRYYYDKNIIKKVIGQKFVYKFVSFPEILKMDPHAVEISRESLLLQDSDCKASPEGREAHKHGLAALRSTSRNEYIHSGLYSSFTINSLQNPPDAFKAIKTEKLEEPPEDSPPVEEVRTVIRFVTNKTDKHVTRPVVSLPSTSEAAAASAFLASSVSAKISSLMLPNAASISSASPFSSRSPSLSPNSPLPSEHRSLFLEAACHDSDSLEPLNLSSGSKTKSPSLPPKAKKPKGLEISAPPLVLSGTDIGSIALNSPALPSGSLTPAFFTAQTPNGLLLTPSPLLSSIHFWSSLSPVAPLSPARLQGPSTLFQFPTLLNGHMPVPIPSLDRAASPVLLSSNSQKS
Outline: as §1

FEV = target: T7, FEV (Homo sapiens, UniProt Q99581 1-238); settings: protein: recombinant; tags: N-terminal GST; dsDNA, one strand shown
T7 sequence: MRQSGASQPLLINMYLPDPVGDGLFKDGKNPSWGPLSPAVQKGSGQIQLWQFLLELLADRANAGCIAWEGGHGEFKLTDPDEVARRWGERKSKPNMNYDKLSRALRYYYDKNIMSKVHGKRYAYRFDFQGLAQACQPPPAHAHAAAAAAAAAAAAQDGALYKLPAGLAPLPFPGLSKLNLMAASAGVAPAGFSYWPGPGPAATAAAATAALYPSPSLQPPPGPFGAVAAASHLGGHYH
Outline: as §1

ETV5 = ETV5 (Homo sapiens, UniProt P41161 1-510); settings: protein: recombinant; tags: N-terminal GST; dsDNA, one strand shown
Sequence of ETV5 (P41161 whole entry): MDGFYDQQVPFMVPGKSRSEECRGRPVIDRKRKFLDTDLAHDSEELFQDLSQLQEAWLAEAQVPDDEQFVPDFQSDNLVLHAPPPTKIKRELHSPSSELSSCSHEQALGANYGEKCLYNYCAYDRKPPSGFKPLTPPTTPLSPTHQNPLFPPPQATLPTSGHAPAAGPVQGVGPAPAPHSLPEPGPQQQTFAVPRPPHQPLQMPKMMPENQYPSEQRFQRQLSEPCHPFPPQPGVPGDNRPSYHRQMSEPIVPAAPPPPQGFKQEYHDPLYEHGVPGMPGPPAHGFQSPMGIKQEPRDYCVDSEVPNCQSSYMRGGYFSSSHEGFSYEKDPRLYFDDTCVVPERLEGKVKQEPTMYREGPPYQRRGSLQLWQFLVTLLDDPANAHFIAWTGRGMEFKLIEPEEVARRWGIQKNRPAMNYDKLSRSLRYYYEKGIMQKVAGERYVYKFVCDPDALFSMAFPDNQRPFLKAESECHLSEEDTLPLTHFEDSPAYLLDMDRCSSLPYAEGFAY
Outline: as §1

HSF1 = HSF1 (Homo sapiens, UniProt Q00613 1-529); settings: protein: recombinant; tags: N-terminal GST; chain copies: 3; dsDNA, one strand shown
Sequence of HSF1 (Q00613 whole entry): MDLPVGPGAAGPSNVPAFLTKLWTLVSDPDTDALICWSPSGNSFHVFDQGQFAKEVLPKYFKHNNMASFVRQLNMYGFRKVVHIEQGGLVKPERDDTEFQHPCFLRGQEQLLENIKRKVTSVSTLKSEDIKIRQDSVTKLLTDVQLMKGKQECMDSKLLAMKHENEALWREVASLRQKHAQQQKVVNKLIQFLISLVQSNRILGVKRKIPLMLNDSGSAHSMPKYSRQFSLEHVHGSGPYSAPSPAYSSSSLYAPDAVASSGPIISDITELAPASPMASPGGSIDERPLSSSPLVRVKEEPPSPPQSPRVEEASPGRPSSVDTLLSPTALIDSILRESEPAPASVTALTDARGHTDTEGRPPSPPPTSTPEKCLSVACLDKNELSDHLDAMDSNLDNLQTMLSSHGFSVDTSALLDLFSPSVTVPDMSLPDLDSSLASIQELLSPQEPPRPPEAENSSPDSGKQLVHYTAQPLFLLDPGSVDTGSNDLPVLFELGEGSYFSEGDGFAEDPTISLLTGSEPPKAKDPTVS
Outline: as §1

SPIC = target: T8, SPIC (Homo sapiens, UniProt Q8N5J4 1-248); settings: protein: recombinant; tags: N-terminal GST; dsDNA, one strand shown
T8 sequence: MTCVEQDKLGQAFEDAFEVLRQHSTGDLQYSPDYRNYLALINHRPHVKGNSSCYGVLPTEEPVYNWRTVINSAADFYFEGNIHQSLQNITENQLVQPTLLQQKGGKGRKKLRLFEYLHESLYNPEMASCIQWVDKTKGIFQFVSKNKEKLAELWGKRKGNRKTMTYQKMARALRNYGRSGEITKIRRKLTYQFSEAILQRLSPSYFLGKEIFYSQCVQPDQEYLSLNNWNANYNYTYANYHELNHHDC
Outline: as §1

ELF4 = ELF4 (Homo sapiens, UniProt Q99607 1-663); settings: protein: recombinant; tags: N-terminal GST; dsDNA, one strand shown
Sequence of ELF4 (Q99607 whole entry): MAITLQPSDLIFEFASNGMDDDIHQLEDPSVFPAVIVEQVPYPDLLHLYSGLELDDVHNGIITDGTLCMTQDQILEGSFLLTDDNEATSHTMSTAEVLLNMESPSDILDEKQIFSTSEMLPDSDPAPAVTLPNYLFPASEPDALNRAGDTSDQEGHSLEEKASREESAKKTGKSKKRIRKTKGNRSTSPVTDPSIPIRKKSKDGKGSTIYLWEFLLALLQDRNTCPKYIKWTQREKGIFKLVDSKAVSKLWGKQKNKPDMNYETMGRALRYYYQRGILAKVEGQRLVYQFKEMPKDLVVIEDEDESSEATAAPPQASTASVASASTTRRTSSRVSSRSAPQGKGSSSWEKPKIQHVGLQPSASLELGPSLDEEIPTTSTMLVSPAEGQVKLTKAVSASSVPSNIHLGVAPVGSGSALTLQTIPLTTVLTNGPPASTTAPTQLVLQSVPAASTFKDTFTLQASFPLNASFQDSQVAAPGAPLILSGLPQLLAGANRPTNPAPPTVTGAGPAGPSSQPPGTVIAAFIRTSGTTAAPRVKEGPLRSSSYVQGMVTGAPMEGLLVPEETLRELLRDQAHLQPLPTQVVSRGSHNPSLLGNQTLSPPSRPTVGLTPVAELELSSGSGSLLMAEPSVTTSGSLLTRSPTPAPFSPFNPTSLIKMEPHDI
Outline: as §1

ELK4 = target: T9, ELK4 (Homo sapiens, UniProt P28324-2 1-405); settings: protein: recombinant; tags: N-terminal GST; dsDNA, one strand shown
T9 sequence: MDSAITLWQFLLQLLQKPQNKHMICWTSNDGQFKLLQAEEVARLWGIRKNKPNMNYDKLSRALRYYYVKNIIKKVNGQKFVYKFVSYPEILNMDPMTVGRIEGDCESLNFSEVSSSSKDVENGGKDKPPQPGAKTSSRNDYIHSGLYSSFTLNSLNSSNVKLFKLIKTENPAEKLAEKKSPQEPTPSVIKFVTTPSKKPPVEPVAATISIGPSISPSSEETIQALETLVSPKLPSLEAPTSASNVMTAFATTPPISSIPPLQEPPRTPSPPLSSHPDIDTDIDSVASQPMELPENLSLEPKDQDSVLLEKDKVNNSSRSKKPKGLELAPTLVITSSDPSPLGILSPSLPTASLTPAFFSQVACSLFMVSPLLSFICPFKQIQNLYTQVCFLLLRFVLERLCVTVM
Outline: as §1

ETV2 = target: T10, ETV2 (Homo sapiens, UniProt O00321 1-342); settings: protein: recombinant; tags: N-terminal GST; dsDNA, one strand shown
T10 sequence: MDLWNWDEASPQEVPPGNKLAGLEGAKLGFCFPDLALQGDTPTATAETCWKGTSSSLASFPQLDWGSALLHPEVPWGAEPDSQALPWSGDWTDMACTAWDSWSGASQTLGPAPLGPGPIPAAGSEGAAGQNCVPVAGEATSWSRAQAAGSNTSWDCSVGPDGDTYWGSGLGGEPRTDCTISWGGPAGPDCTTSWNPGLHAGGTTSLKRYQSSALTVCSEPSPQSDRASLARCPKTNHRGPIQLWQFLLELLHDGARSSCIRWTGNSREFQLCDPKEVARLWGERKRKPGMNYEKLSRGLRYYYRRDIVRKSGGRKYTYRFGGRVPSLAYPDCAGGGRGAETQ
Outline: as §1

ELF3 = target: T11, ELF3 (Homo sapiens, UniProt P78545 1-371); settings: protein: recombinant; tags: N-terminal GST; dsDNA, one strand shown
T11 sequence: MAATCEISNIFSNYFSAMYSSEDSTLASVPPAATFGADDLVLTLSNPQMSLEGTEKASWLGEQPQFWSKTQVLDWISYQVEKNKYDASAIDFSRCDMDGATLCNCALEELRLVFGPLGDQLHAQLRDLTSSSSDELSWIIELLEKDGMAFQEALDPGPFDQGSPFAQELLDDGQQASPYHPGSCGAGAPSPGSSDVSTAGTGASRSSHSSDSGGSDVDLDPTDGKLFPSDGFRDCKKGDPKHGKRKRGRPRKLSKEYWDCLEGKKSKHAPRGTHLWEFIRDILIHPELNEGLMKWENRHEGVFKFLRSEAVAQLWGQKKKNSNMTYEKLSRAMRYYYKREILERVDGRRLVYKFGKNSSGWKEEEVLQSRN
Outline: as §1

CRX = CRX (Homo sapiens, UniProt O43186 1-299); settings: protein: recombinant; tags: N-terminal GST; dsDNA, one strand shown
Sequence of CRX (O43186 whole entry): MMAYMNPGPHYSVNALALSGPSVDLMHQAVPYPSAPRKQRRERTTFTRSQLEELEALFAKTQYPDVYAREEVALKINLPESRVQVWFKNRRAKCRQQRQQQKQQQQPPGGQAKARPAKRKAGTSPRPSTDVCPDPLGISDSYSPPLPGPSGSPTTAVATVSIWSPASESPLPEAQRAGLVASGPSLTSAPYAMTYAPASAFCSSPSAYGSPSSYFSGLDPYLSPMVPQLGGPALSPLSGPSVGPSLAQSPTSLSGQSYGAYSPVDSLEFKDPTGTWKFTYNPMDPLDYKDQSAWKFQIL
Outline: as §1

ETV1 = ETV1 (Homo sapiens, UniProt P50549 1-477); settings: protein: recombinant; tags: N-terminal GST; dsDNA, one strand shown
Sequence of ETV1 (P50549 whole entry): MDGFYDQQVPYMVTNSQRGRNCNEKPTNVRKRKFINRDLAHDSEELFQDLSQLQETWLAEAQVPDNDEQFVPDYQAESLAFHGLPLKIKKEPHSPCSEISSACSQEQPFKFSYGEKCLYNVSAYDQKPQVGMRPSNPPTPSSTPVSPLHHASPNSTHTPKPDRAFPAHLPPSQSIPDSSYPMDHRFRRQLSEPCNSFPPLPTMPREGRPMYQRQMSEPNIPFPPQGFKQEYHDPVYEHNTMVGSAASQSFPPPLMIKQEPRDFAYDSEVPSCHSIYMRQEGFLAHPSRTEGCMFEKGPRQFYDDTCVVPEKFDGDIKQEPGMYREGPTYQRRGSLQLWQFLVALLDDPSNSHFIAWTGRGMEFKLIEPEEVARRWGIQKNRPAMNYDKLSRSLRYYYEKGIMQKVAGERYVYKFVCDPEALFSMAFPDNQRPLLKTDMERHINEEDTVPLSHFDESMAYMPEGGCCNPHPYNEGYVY
Outline: as §1

TTCAAA
binding signal (FLI1): 1.23 fold enrichment (6-mer frequency, TF over GST control)
binding signal (ELK1): 1.23 fold enrichment (6-mer frequency, TF over GST control)
binding signal (GABPA): 1.4 fold enrichment (6-mer frequency, TF over GST control)
binding signal (ERG): 1.2 fold enrichment (6-mer frequency, TF over GST control)
binding signal (ELF1): 1.34 fold enrichment (6-mer frequency, TF over GST control)
binding signal (EHF): 1.24 fold enrichment (6-mer frequency, TF over GST control)
binding signal (SPI1): 1.26 fold enrichment (6-mer frequency, TF over GST control)
binding signal (SPIB): 1.3 fold enrichment (6-mer frequency, TF over GST control)
binding signal (ELK3): 1.36 fold enrichment (6-mer frequency, TF over GST control)
binding signal (FEV): 1.25 fold enrichment (6-mer frequency, TF over GST control)
binding signal (ETV5): 1.26 fold enrichment (6-mer frequency, TF over GST control)
binding signal (HSF1): 1.25 fold enrichment (6-mer frequency, TF over GST control)
binding signal (SPIC): 1.35 fold enrichment (6-mer frequency, TF over GST control)
binding signal (ELF4): 1.26 fold enrichment (6-mer frequency, TF over GST control)
binding signal (ELK4): 1.33 fold enrichment (6-mer frequency, TF over GST control)
binding signal (ETV2): 1.34 fold enrichment (6-mer frequency, TF over GST control)
binding signal (ELF3): 1.43 fold enrichment (6-mer frequency, TF over GST control)
binding signal (CRX): 1.28 fold enrichment (6-mer frequency, TF over GST control)
binding signal (ETV1): 1.32 fold enrichment (6-mer frequency, TF over GST control)
